Assay outcomes from PubChem BioAssay.
HCMV antiviral: qHTS Assay for inhibitors of the human cytomegalovirus (HCMV); HFF cells, HCMV-luciferase reporter, 72 h; stronger effect = lower value; activity change, negative = inhibition, % at 57.5 µM; 410,000 tested, 4.5% active; in the data active means activity change below about -60%; inconclusive means no clear call, values can overlap the other calls; inactive means above about -39%; further: on the % scale 0 is the no-effect control and ±100 the full control effect
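Screen run at 2 compound doses on HFFs infected with reporter HCMV, MOI 1 PFU/cell. Luciferase activity from cell lysates at 72 h post infection gave inhibition relative to buffer-only and Salinomycin wells.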
Pf growth 96h: Primary qHTS for delayed death inhibitors of the malarial parasite plastid, 96 hour incubation; P. falciparum luciferase reporter growth, 96 h; Potency, µM (doses to about 28.7 µM), inactives show at the top dose activity change, negative = inhibition, actives largely listed as inhibitors; 320,000 tested, 6.9% active; further: potency means the concentration at half of the fitted maximal effect; on the % scale 0 is the no-effect control and ±100 the full control effect
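Parasite growth measured via integrated firefly luciferase reporter in P. falciparum. Infected erythrocytes at 2% hematocrit, 0.05% parasitemia final were treated 96 hours at 37 C under 5% CO2, and luminescence was read.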
Sm TGR inh: qHTS Assay for the Inhibitors of Schistosoma Mansoni Peroxiredoxins. purified TGR, DTNB reduction, TNB absorbance 405 nm. Potency, µM (titrated, usually from 114 µM), inactives show at the highest dose activity change, negative = inhibition, usual class: inhibitors. Schistosoma mansoni thioredoxin glutathione reductase (TGR), Q962Y6. 360,000 tested, 3% active. AID 485364, 2010; further: potency means the concentration at half of the fitted maximal effect; on the % scale 0 is the no-effect control and ±100 the full control effect; nearly all actives have a fitted effect of over 60% in size
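First, TGR (20 nM dispensed) and NADPH were mixed with compound. Second, a 15 min room-temperature incubation followed. Third, further NADPH and then DTNB were added to start the reaction. Finally, TNB absorbance was monitored kinetically.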
Pf growth 48h: Primary qHTS for delayed death inhibitors of the malarial parasite plastid, 48 hour incubation; 310,000 tested, 5.9% active; P. falciparum luciferase growth in erythrocytes, 48 h; AID 504832, 2011; Potency, µM (series often up to 28.7 µM), inactives show at the top dose activity change, negative = inhibition, most hits filed as inhibitors; further: potency means the concentration at half of the fitted maximal effect; on the % scale 0 is the no-effect control and ±100 the full control effect
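Firefly luciferase activity from engineered P. falciparum reports growth; inhibitors lower the luminescent signal. Cultures contained 2% hematocrit erythrocytes at 0.1% final parasitemia.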
HCV inhibitor: qHTS Assay for Inhibitors of Hepatitis C Virus (HCV) | Potency, µM (doses to about 41.8 µM), for inactives: top-dose activity change, negative = inhibition, usual class: inhibitors | 340,000 tested, 3.4% active | Huh7.5.1 HCVcc-Cre infection, luciferase reporter, 44 h; further: potency means the concentration at half of the fitted maximal effect; on the % scale 0 is the no-effect control and ±100 the full control effect
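Compounds are dispensed onto cells plated 4 h earlier at 1,000 per well, with HCVcc-Cre virus (about 0.5 moi) added next. Following 44 h of culture, luminescent signal is measured for 15 sec after 15 min with substrate at room temperature.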
SARS PLpro yeast: qHTS of Yeast-based Assay for SARS-CoV PLP | S. cerevisiae expressing SARS-CoV PLpro, growth rescue | AID 485353, 2010 | 330,000 tested, 0.19% active | Potency, µM (series often up to 32.9 µM), without a hit: at the highest dose activity, positive = growth rescue, actives largely listed as activators; calls by dose curve; further: potency means the concentration at half of the fitted maximal effect; 0% is about no effect; nearly all actives have a fitted effect of over 55% in size
* hit, by the source's call; ? = inconclusive; nt = no result shown; [ ] = another dose, or the depositor's remark. Sampled rows, rich in hits. Any-hit rate of the full collection: about 15%. Unless noted, the call rests on the fitted dose curve; in most records, active means well fitted curve in the direction sought with a large enough effect; inconclusive means small, poorly fitted or top-dose-only effect, or another doubt; inactive means no such curve, though single readings can be large; an effect the other way counts as inactive or inconclusive.

SMILES	HCMV antiviral	Pf growth 96h	Sm TGR inh	Pf growth 48h	HCV inhibitor	SARS PLpro yeast
COc1ccc(N(C(=O)c2snc(C(N)=O)c2N)C(C(=O)NC2CCCCC2)c2ccc(C)o2)cc1 (centres undefined)	-70*	-21%	-15%	8.3µM*	?	0%
CC(C)c1ccc(C(=O)CSc2n[nH]c(-c3ccncc3)n2)cc1	14	2.6µM*	10%	nt	-24%	-32%
COc1cc(CNCCSc2nnnn2C)ccc1OCc1ccccc1	?	nt	1%	nt	nt	nt
Cc1ccc(CN2C(=O)CSCC2(C)C(=O)Nc2c(C)cccc2C)cc1 (centres undefined)	-16	nt	nt	nt	nt	nt
COc1cccc2cc(C(N)=O)oc12	-10	18%[5.75 µM]	1%	12%	-3%	-1%
COc1cc(C=O)ccc1Oc1nnnn1-c1ccc(C(N)=O)cc1	7	0%	0%	nt	nt	2%
CCOC(=O)C(C)Sc1nc2c([nH]c3ccccc32)c(=O)n1C (centres undefined)	65	4%	2%	?	10µM*	16%
CCc1ccc(Nc2nnc(SCC(=O)Nc3ccc(C(=O)O)cc3)s2)cc1	12	196%	0%	4.7µM*	20%	-2%
COc1ccccc1Nc1nc(-c2c(C)[nH]c3ccccc23)cs1	31	2.3µM*	-3%	5.2µM*	?	6%
COCCNc1oc(-c2cccs2)nc1S(=O)(=O)c1ccc(C)cc1	-30	?	-2%	?	5%	0%
CC(NC(=O)c1cccc(Nc2nc3ccccc3n3nnnc23)c1)c1ccccc1 (centres undefined)	-68*	nt	-3%	nt	nt	nt
C=CCn1c2ccccc2c2nnc(SCCN3CCCCC3)nc21	-8	10µM*	-22%	?	-26%	5%
Oc1ccc(-c2nc3ccccn3c2Nc2ccc3c(c2)OCCO3)cc1	10	nt	-2%	nt	nt	nt
O=C(c1ccco1)N(CCCN1CCOCC1)c1nc(-c2ccc(F)cc2)cs1	22	-6%	11%	?	11µM*	-1%
CN(C)c1ccc(/C=N/NC(=O)C(O)(c2ccccc2)c2ccccc2)o1	-11	-4%	10µM*	?	-7%	-2%
CCCOc1ccc(C2C(=O)N(C3CCCCC3)CC(=O)N2CCc2ccccc2)cc1OC (centres undefined)	0	nt	5%	nt	nt	nt
CCN(CC)S(=O)(=O)c1ccc2oc(SCC3CN=C(c4ccc(OC)cc4)S3)nc2c1 (centres undefined)	-67*	79%	0%	?	11µM*	-4%
CCOc1ccc(C2CC(c3c(O)n(C)c(=O)n(C)c3=O)=NN2)cc1 (centres undefined)	38	15µM*	3%	?	-13%	1%
COc1ccc(Nc2ccncc2[N+](=O)[O-])cc1	-71*	?	0%	0%	12%	5%
CC(C)Cn1c(SCC(=O)NC(=O)NC2CCCC2)nc2ccccc21	-39	-5%	-6%	?	11µM*	2%
C=CCNC(=S)Nc1ccc(OC(=O)Nc2ccc(Cl)c(Cl)c2)cc1	-12	?	35µM*	?	-1%	-5%
COc1cc(O)cc2c1[C@@H]1Oc3c(ccc(O)c3CC=C(C)C)[C@@H]1CO2	-38	nt	nt	nt	?	nt
CCOc1ccc(OCCNC(=O)c2cc(C3CC3)nc3c2cnn3C(C)C)cc1	-23	?	-7%	10µM*	3.2µM*	-3%
COc1cccc(CNC(=O)CCc2nnc3n(C)c(=O)c4sccc4n23)c1	-10	nt	5%	nt	nt	nt
CCOc1ncccc1C(=O)N1CCN(C(c2ccccc2)c2ccccc2)CC1	-29	?	-16%	?	11µM*	16%
SMILES	HCMV antiviral	Pf growth 96h	Sm TGR inh	Pf growth 48h	HCV inhibitor	SARS PLpro yeast
CCOC(=O)c1c(C)[nH]c(CCC(=O)NCCCN2CCN(c3cc(Cl)ccc3C)CC2)c1C	-97*	nt	-11%	nt	nt	nt
Cc1ccc(N2C(=O)N(CC(=O)Nc3ccc(F)c(F)c3)C(=O)C2C)cc1 (centres undefined)	19	4%	-10%	41%	-26%	-1%
Cn1c(=O)c(C(=O)COC(=O)c2cc(C3CC3)nc3ccccc23)c(N)n(Cc2ccccc2)c1=O	6	9.3µM*	-2%	?	3.5µM*	-9%
O=P(Cc1ccccc1O)(c1ccccc1)c1ccccc1	2	13%	-3%	8%	2%	-2%
CC(=O)Nc1ccc(-c2csc(-c3cccnc3)n2)cc1	62	6%	-6%	109%	?	-4%
Oc1ccc(Br)cc1/C=N/NC(=S)NCCc1ccccc1	-18	2.3µM*	0%	4.7µM*	10µM*	-10%
Cc1cccc(NC(=O)C(C)C(=O)c2ccccc2)c1 (centres undefined)	-13	56%	9%	?	8%	?
COC(=O)c1cccnc1	nt	-2%	nt	-18%	nt	nt
Cn1c(=O)n(CC(=O)O)c(=O)c2c1nc1n2CCCN1c1ccc(Cl)cc1	-28	nt	2%	nt	nt	nt
O=C(Oc1c(CN2CCOCC2)cc(Cl)c2cccnc12)c1ccccc1Cl	-98*	1.3µM*	-2%	?	?	-23%
O=C(O)c1cc([N+](=O)[O-])ccc1-c1ccc([N+](=O)[O-])cc1C(=O)O	5	nt	nt	nt	nt	nt
CCN1C(=O)[C@H]2[C@@H](c3ccc(-c4ccc(C(C)=O)cc4)c(OC)c3)N[C@@](Cc3ccccc3)(C(=O)OC)[C@H]2C1=O	25	9.3µM*	-23%	8.3µM*	?	-6%
Cc1ccc2cc(CN(C(=O)c3ccco3)c3ccccc3C)c(=O)[nH]c2c1	-2	?	-30%	?	?	-2%
COc1ccc(Nc2ncc(C(=O)N3CCN(c4ccc(OC)cc4)CC3)c3ccccc23)cc1	-31	nt	6%	nt	nt	nt
CCOCCn1cnc2sc(C(=O)Nc3ccccc3C(=O)OC)c(C)c2c1=O	8	nt	1%	nt	nt	nt
CCOP(=O)(OCC)C(NC(=O)Nc1ccc(C)c(Cl)c1)c1ccccc1 (centres undefined)	?	15µM*	-3%	?	-25%	3%
CCN(CC)C(=O)c1sc2c(c1C)c(=O)n(Cc1ccccc1)c(=O)n2Cc1ccccc1C	0	nt	0%	nt	nt	nt
